40 molecules from PubChem BioAssay (Tox21) can be followed below.

Records with an inconclusive call do not appear. Calls of active or inactive are those of the source. Calls come from the whole dose curve; as a rule, active = well fitted cell-killing curve with a large enough effect in the repeat runs; inconclusive = weak or mixed curves, or effect the other way; inactive = no such curve, though single readings can be large or run the other way.
% is set by controls: 0 for no effect and ±100 for the full control effect.

The test can be described thus: qHTS assay to identify small molecule antagonists of the peroxisome proliferator-activated receptor gamma (PPARg) signaling pathway - cell viability counter screen (AID 743194). Note: nearly all actives have a fitted effect of over 55% in size. To be noted: PPARg-bla HEK293H viability, CellTiter-Glo luminescence, 17 h, co-treated with 50 nM rosiglitazone; series mostly up to 62.6 µM; activity change, negative = cytotoxicity: at the top concentration. From the text: U.S. Tox21 Program National Center for Advancing Translational Sciences [NCATS] NIH Chemical Genomics Center [NCGC] U.S. Environmental Protection Agency [EPA] National Institutes of Environmental Health Sciences [NIEHS] National Toxicology Program [NTP] U.S. Food and Drug Administration [FDA] Tox21 Assay Overview: The peroxisome proliferator-activated receptors (PPARs) are lipid-activated transcription factors of the nuclear receptor superfamily with three distinct subtypes namely PPAR alpha, PPAR delta (also called PPAR beta) and PPAR gamma (PPARg). All these subtypes heterodimerize with Retinoid X receptor (RXR) and these heterodimers regulate transcription of various genes. PPAR-gamma receptor (glitazone receptor) is involved in the regulation of glucose and lipid metabolism. To identify the compounds that activate PPAR-gamma signaling, GeneBLAzer PPAR gamma UAS-bla HEK293H cell line (Invitrogen, Carlsbad, CA, USA) containing a beta-lactamase reporter gene under the control of an Upstream Activator Sequence (UAS) was used to screen the Tox21 compound library. The cytotoxicity of the Tox21 compound library against the PPARg-bla cell line was tested in parallel by measuring the cell viability using CellTiter-Glo assay in the same wells.
Tox21 Assay Protocol Summary: PPARg-bla cells were dispensed at 3000 cells/5uL/well in 1536-well black wall/clear bottom plates using a Multidrop Combi (Thermo Fisher Scientific, Waltham, MA) dispenser. After the assay plates were incubated at 37 C and 5% CO2 for 5 h, 23 nL of compounds dissolved in DMSO, positive controls or DMSO only was transferred to the assay plate by a Pintool station (Kalypsys, San Diego, CA), followed by addition of 1ul Rosiglitazone (50 nM, final concentration in the wells). The assay plates were incubated at 37 C for 17 h, and then 1 uL of LiveBLAzerTM B/G FRET substrate was added using a Bioraptr Flying Reagent Dispenser (FRD) workstation (Beckman Coulter, Indianapolis, IN, USA). The assay plates were incubated at room temperature for 1 h and fluorescence intensity was measured by an Envision plate reader (PerkinElmer, Shelton, CT). For cell viability readout that measures cytotoxicity, 4 ul/well of CellTiter-Glo reagent was added into the assay plates using a Flying Reagent Dispenser. After 30 min incubation at room temperature, the luminescence intensity in the plates was measured using a ViewLux plate reader (PerkinElmer).
(In qHTS, concentration-response curves come from the screen itself.)
On to `CC1=CC(=O)CCC1`, for which the “activity change, negative = cytotoxicity” value was -0.182% (inactive).

Turning to `COc1nc(C)nc(N)n1`, the “activity change, negative = cytotoxicity” value is 2.82% (inactive).

For `CCOC(=O)[C@H](CCc1ccccc1)N[C@@H](C)C(=O)N1CCC[C@H]1C(=O)O`, the “activity change, negative = cytotoxicity” value was 14.3% (inactive).

For `NC1CCN(c2cccc(Cl)n2)CC1`, the “activity change, negative = cytotoxicity” value is -3.68% (inactive).

On to `CN(C)C(=O)Nc1ccccc1`, for which the “activity change, negative = cytotoxicity” value was 18.5% (inactive).

As for `CCCCCCCCCCCCI`, the “activity change, negative = cytotoxicity” value is 19.8% [at 81.1 µM] (inactive).

On to `COC(=O)CCCCCCCCC(=O)OC`, for which the “activity change, negative = cytotoxicity” value is -13.7% [at 81.1 µM] (inactive).

Turning to `CO[Si](CCCNCCC[Si](OC)(OC)OC)(OC)OC`, the “activity change, negative = cytotoxicity” value was 1.92% (inactive).

Turning to `CC(C)(C)OC(=O)N1C[C@@H](F)C[C@H]1C(=O)O`, the “activity change, negative = cytotoxicity” value was -0.805% [at 81.1 µM] (inactive).

Regarding `CNc1ncnc2nc[nH]c12`, the “activity change, negative = cytotoxicity” value is -1.35% [at 81.1 µM] (inactive).

On to `CCCOCC(C)OCC(C)O` (stereo not given), for which the “activity change, negative = cytotoxicity” value was 12.1% [at 81.1 µM] (inactive).

For the molecule `Cc1ccccc1Br`, the “activity change, negative = cytotoxicity” value was 15.3% (inactive).

In the case of `O=C1OC(=O)c2cc([N+](=O)[O-])ccc21`, the “activity change, negative = cytotoxicity” value is -9.3% (inactive).

Turning to `C#CC(C)(O)CC(C)C` (stereo not given), the “activity change, negative = cytotoxicity” value was 0.867% (inactive).

`O=c1[nH]c2ccccc2c(=O)n1CCCl`: the “activity change, negative = cytotoxicity” value is 12.6% (inactive).

Turning to `CCCOc1ccccc1-c1nc2n[nH]nc2c(=O)[nH]1`, the “activity change, negative = cytotoxicity” value is -17% (inactive).

As for `CCCCN(CCO)CCO`, the “activity change, negative = cytotoxicity” value is -16.2% (inactive).

As to `NCCNC(=O)c1ccc(Cl)cn1`, the “activity change, negative = cytotoxicity” value is 7.85% (inactive).

For `CNC(=O)c1c(I)c(NC(=O)CCCCC(=O)Nc2c(I)c(C(=O)O)c(I)c(C(=O)NC)c2I)c(I)c(C(=O)O)c1I`, the “activity change, negative = cytotoxicity” value was 0.325% (inactive).

Take `O=C(O)/C=C/c1ccc(Cn2ccnc2)cc1`: the “activity change, negative = cytotoxicity” value was 15.9% (inactive).

In the case of `OCC(O)[C@@H](O)[C@H](O)[C@H](O)CO[C@H]1O[C@H](CO)[C@@H](O)[C@H](O)[C@H]1O` (stereo not given in full), the “activity change, negative = cytotoxicity” value was -4.83% (inactive).

On to `NC(N)=NS(=O)(=O)c1ccc(N)cc1`, for which the “activity change, negative = cytotoxicity” value was 15.6% (inactive).

Turning to `CC/C=C\C#N`, the “activity change, negative = cytotoxicity” value was -0.407% (inactive).

`CC(C)=CCC/C(C)=C/C(=O)O`: the “activity change, negative = cytotoxicity” value is -0.188% (inactive).

As for `CCCC(C)C(=O)O` (stereo not given), the “activity change, negative = cytotoxicity” value was -0.615% (inactive).

Regarding `O=C1C(CCS(=O)c2ccccc2)C(=O)N(c2ccccc2)N1c1ccccc1` (stereo not given), the “activity change, negative = cytotoxicity” value was -9.64% (inactive).

Consider `N#CCc1ccccc1[N+](=O)[O-]`, for which the “activity change, negative = cytotoxicity” value is -8.75% (inactive).

With `O=C(O)C1CCC1`, the “activity change, negative = cytotoxicity” value was 5.3% (inactive).

For `CCCCNc1ccccc1`, the “activity change, negative = cytotoxicity” value was 8.6% (inactive).

`CC(C)=CC(=O)O`: the “activity change, negative = cytotoxicity” value was 5.9% (inactive).

For the molecule `C(=C(c1ccccc1)c1ccccc1)c1ccccc1`, the “activity change, negative = cytotoxicity” value was 2.9% (inactive).

On to `CC1CCN(CCCC(=O)c2ccc(F)cc2)CC1`, for which the “activity change, negative = cytotoxicity” value is -0.383% (inactive).

As to `Nc1nc2c(ncn2CCC(CO)CO)c(=O)[nH]1`, the “activity change, negative = cytotoxicity” value was -1.83% (inactive).

As to `COc1cccc(Br)c1`, the “activity change, negative = cytotoxicity” value is 2.94% (inactive).

Regarding `CCCCCCCCCCCCCCC`, the “activity change, negative = cytotoxicity” value is 3.59% (inactive).

Regarding `O=S(=O)(c1cccc2cnccc12)N1CCCNCC1`, the “activity change, negative = cytotoxicity” value is -14.8% (inactive).

Take `Cc1nccn1CC1CCc2c(c3ccccc3n2C)C1=O` (stereo not given): the “activity change, negative = cytotoxicity” value was 3.79% (inactive).

In the case of `CCCCCCOC(=O)c1ccccc1O`, the “activity change, negative = cytotoxicity” value was -13.8% (inactive).

On to `NC(CS)C(=O)O` (stereo not given), for which the “activity change, negative = cytotoxicity” value was 14.2% (inactive).

Take `Nc1nc(F)nc2c1ncn2[C@@H]1O[C@H](CO)[C@@H](O)[C@@H]1O`: the “activity change, negative = cytotoxicity” value was 0.432% (inactive).
